We go through six compounds from PubChem BioAssay (Tox21).

Experiment [1] is described as follows: Nuclear factor erythroid 2-related factor 2/antioxidant responsive element (Nrf2/ARE) small molecule agonists: qHTS cell viability counter screen in human keratinocytes (AID 1919968; active = well fitted curve in the direction sought with a large enough effect in the repeat runs; an effect the other way counts as inactive or inconclusive; note: nearly all actives have a fitted effect of over 55% in size). The method, boiled down: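 Fluorescence read-out from CellTiter-Fluor after 1 h at 37 C. Wells held HaCaT-derived ARE-luciferase reporter cells (1,500/well) treated 23 h with DMSO-dissolved compounds. Run in the same wells as the luciferase agonist read.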
In general terms: In qHTS, concentration-response curves come from the screen itself.

The nature of experiment [2]: Nuclear factor erythroid 2-related factor 2/antioxidant responsive element (Nrf2/ARE) small molecule agonists: luciferase reporter gene qHTS assay in human keratinocytes (AID 1919969). Note: nearly all actives have a fitted effect of over 35% in size. Note: potency is the fitted concentration of half-maximal effect. On the technique in general: Reporter assays use an easily measured gene product as a stand-in for the process of interest.
In experiment [3] the target is Gonadotropin-releasing hormone receptor (Homo sapiens) (UniProt P30968). The experiment can be described thus: Human gonadotropin-releasing hormone receptor (GnRHR) small molecule agonists, calcium flux assay in GnRHR-HEK293 cells (AID 1920063). Note: nearly all actives have a fitted effect of over 35% in size. Summed up: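 Calcium-dye fluorescence, Ex/Em=480/540, recorded every 1 sec over 3 min after compound addition to GnRHR-HEK293 cells. Cells had been seeded 18 hours earlier and dye-loaded for 1 hour at 37 C. Fifteen concentrations, triplicates.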
On the technique in general: Calcium flux is commonly read through the fluorescence of an indicator in the cells.

Experiment [4] concerns the target KiSS-1 receptor (Homo sapiens) (UniProt Q969F8). The experiment can be described thus: Human kisspeptin (KISS1R) small molecule agonists, calcium flux assay in KISS1R-HEK293 cells (AID 1920064; active = well fitted curve in the direction sought with a large enough effect in the repeat runs; an effect the other way counts as inactive or inconclusive). Summed up:
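Calcium flux read-out: kinetic fluorescence at Ex/Em=480/540, 1 s intervals over 3 min, after pin-tool compound addition to dye-loaded KISS1R-HEK293 cells. Fifteen concentrations, triplicates.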

The nature of experiment [5]: G protein-coupled receptor (GPCR) small molecule agonists, calcium flux assay: HEK293 wild type cell line counter screen (AID 1920065). Summed up: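 Agonist mode; 18 h seeding at 37 C, 1 h dye load at 37 C; compounds pinned from DMSO, ATP as positive control; kinetic fluorescence 480/540 nm, 3 min, 1 s reads; 15 concentrations, triplicate.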
Experiment [6] can be described thus: p53 small molecule agonists, cell-based qHTS assay with human liver microsomes (AID 1963577).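 Note: p53 response element beta-lactamase reporter cells with liver microsomes plus NADPH.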 Summed up:
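Steps: plate p53RE-bla cells, incubate 5 h at 37 C; add compound in DMSO; add microsomes (0.5 mg/mL final) and NADPH (0.5 mg/mL final); incubate 16 h at 37 C; add LiveBLAzer, 2 h RT; read fluorescence.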

Experiment [7] in a line: p53 small molecule agonists, cell-based qHTS assay with rat liver microsomes (AID 1963578). The method, boiled down:
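Metabolic activation is supplied by rat liver microsomes with NADPH (each 0.5 mg/mL final). p53RE-bla cells incubate with compound 16 h at 37 C; reporter activity is measured by LiveBLAzer fluorescence.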

Experiment [8] is described as follows: p53 small molecule agonists, cell-based qHTS assay with rat liver microsomes: qHTS cell viability counter screen (AID 1963580). Note: nearly all actives have a fitted effect of over 45% in size. The method, boiled down: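 Cytotoxicity counter screen: intracellular ATP read by CellTiter-Glo luminescence in the p53 reporter wells. HCT-116 p53RE-bla cells were treated for 16 h at 37 C alongside rat liver microsomes and NADPH, each 0.5 mg/mL final.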

Experiment [9] is described as follows: p53 small molecule agonists, cell-based qHTS assay: qHTS cell viability counter screen (AID 1963581). Note: nearly all actives have a fitted effect of over 45% in size. Summed up: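 Cytotoxicity read-out: ATP-based luminescence (CellTiter-Glo, 30 min RT) measured in the same wells as the p53 reporter assay, HCT-116 p53RE-bla cells, 16 h compound exposure at 37 C.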
The nature of experiment [10]: p53 small molecule agonists, cell-based qHTS assay (AID 1963582; active = well fitted activation curve with a large enough effect in the signal ratio in the repeat runs, not every such curve was filed as active; the % refers to the signal ratio). Summed up: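 Fluorescence intensity read-out of a beta-lactamase reporter under a p53 response element. Cells were exposed to DMSO-dissolved compounds for 16 h at 37 C, then developed with FRET substrate for 2 h at RT.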
Experiment [11] addresses 5-hydroxytryptamine receptor 2A (Homo sapiens) (UniProt P28223). The experiment can be described thus: 5-hydroxytryptamine receptor 2A (HTR2A) small molecule agonists, cell-based qHTS assay (AID 1963587). Note: nearly all actives have a fitted effect of over 30% in size. The method, boiled down:
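Kinetic calcium-flux fluorescence (2 min, 1 sec intervals) after compound addition in agonist mode. HTR2A-CHO cells were cultured 18 h, then dye-loaded 1 h at 37 C.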

The target of experiment [12] is Muscarinic acetylcholine receptor M1 (Homo sapiens) (UniProt P11229). Kind of experiment: Cholinergic receptor muscarinic 1 (CHRM1) small molecule antagonists, cell-based qHTS assay (AID 1963588). Note: nearly all actives have a fitted effect of over 40% in size. Summed up: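 Compounds were tested at 15 concentrations in three independent runs. Dye-loaded CHRM1-CHO cells were exposed 5 min at room temperature before stimulation by acetylcholine added at 50nM. Intracellular calcium was read kinetically on FDSS for 3 min.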

The target is the same in experiment [13]. The experiment can be described thus: Cholinergic receptor muscarinic 1 (CHRM1) small molecule agonists, cell-based qHTS assay (AID 1963589). Note: nearly all actives have a fitted effect of over 35% in size. The method, boiled down:
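Calcium flux read-out: kinetic fluorescence at 1 sec intervals after pin-tool compound addition to dye-loaded CHRM1-CHO cells (human M1). Agonist mode; 15 concentrations tested in triplicate independent runs.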

The nature of experiment [14]: cAMP Responsive Elements (CRE) small molecule agonists, cell-based qHTS assay (AID 1963590). Summed up:
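Beta-lactamase reporter readout: LiveBLAzer B/G FRET substrate, 2 h at room temperature, added after 3 h compound treatment of CRE-bla HEK 293T cells at 37 C/5% CO2.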

A short description of experiment [15]: cAMP Responsive Elements (CRE) small molecule antagonists, cell-based qHTS assay (AID 1963591; active = well fitted inhibition curve with a large enough effect in the signal ratio in the repeat runs, not every such curve was filed as active; the % refers to the signal ratio). Summed up:
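HEK293T CRE-bla; 18 h preincubation; compound pin-transfer; NKH477 0.25 uM final, 3 h, 37 C; LiveBLAzer FRET substrate 2 h RT.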

Experiment [16] addresses Beta-2 adrenergic receptor (Homo sapiens) (UniProt P07550). The experiment can be described thus: Adrenergic beta2 receptor (ADRB2) small molecule antagonists, cell-based qHTS assay (AID 1963592). Note: series mostly up to about 92 µM; nearly all actives have a fitted effect of over 50% in size. The method, boiled down:
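Assay format: CHO-ADRB2 cells, 18-20hr seeding at 37C/5% CO2, then compound plus 1nM isoproterenol agonist mix for 0.5hr RT. Homogeneous time-resolved fluorescence cAMP detection after 1hr, expressed as 665/615 nm ratio.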

Experiment [17] deals with D(2) dopamine receptor (Homo sapiens) (UniProt P14416). The experiment can be described thus: Dopamine D2 receptor (DRD2) small molecule agonists, cell-based qHTS assay (AID 1963594). Note: nearly all actives have a fitted effect of over 35% in size. The method, boiled down:
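cAMP accumulation in DRD2-HEK293 cells measured by HTRF after 1 h detection; compounds added 10 min before NKH477 (200nM […]) forskolin-analogue stimulation, 30 min at room temperature, with Ro20-1724 present at 0.1 mM final.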

For experiment [18] the target is unchanged. Kind of experiment: Dopamine D2 receptor (DRD2) small molecule antagonists, cell-based qHTS assay (AID 1963595; active = well fitted inhibition curve with a large enough effect in the signal ratio in the repeat runs, with a control signal flat; the % refers to the signal ratio). Summed up: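 In this cell-based antagonist screen, compounds act for 10 min at room temperature before a 30 min challenge with 12 nM quinpirole and 200 nM NKH477. cAMP is quantified by HTRF competition in DRD2-HEK293 cells containing 0.1 mM Ro20-1724.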

Experiment [19] concerns the target 5-hydroxytryptamine receptor 2A (Homo sapiens) (UniProt P28223). Kind of experiment: 5-hydroxytryptamine receptor 2A (HTR2A) small molecule antagonists, cell-based qHTS assay (AID 1963586). Note: nearly all actives have a fitted effect of over 45% in size. The method, boiled down:
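CHO cells stably expressing human HTR2A were plated for 18 h at 37 C, then loaded with calcium dye for 1 h. Compounds were preincubated 5 min at room temperature before DOI (4 nM solution) was added. Kinetic fluorescence was read for 3 min.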

In experiment [20] the target is Beta-2 adrenergic receptor (Homo sapiens) (UniProt P07550). Kind of experiment: Adrenergic beta2 receptor (ADRB2) small molecule agonists, cell-based qHTS assay (AID 1963593).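 Note: CHO cells stably overexpressing human ADRB2.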 Summed up: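 CHO cells stably over-expressing ADRB2 were plated overnight at 37C, then dosed with compounds plus a stimulation mix containing 100uM IBMX and 25uM Ro-20-1724 for 0.5hr at room temperature. cAMP was measured by HTRF competition, 1hr.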

Values without a mark were called inactive. Results filed as inconclusive are left out. Calls of active or inactive are those of the source. Unless noted, calls come from the whole dose curve.
% is set by controls: 0 for no effect and ±100 for the full control effect.

D(2) dopamine receptor (Homo sapiens), sequence (P14416 whole entry, looked up): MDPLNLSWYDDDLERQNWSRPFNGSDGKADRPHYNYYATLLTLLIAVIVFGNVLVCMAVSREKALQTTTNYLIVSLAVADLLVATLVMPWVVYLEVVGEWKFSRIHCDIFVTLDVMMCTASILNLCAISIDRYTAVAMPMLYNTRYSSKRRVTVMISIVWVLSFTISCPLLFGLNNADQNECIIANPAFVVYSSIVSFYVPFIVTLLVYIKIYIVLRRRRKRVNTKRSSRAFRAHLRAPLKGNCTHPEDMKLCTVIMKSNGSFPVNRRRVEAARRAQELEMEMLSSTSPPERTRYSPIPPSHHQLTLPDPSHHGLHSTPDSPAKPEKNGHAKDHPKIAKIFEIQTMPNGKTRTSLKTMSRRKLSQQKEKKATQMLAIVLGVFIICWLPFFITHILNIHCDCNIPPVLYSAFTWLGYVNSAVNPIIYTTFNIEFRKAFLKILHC
Beta-2 adrenergic receptor (Homo sapiens), sequence (P07550 whole entry, looked up): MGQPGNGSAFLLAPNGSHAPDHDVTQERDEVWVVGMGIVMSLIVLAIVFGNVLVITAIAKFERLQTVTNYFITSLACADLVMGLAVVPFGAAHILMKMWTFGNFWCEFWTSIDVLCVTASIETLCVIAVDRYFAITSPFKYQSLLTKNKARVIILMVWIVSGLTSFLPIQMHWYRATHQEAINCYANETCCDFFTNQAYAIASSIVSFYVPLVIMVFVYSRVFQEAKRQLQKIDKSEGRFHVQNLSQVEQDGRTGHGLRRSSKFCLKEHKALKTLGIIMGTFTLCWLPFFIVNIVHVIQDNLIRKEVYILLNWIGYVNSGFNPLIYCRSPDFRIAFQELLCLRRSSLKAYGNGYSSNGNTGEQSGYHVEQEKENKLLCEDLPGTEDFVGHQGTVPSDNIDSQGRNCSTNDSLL
Gonadotropin-releasing hormone receptor (Homo sapiens), sequence (P30968 whole entry, looked up): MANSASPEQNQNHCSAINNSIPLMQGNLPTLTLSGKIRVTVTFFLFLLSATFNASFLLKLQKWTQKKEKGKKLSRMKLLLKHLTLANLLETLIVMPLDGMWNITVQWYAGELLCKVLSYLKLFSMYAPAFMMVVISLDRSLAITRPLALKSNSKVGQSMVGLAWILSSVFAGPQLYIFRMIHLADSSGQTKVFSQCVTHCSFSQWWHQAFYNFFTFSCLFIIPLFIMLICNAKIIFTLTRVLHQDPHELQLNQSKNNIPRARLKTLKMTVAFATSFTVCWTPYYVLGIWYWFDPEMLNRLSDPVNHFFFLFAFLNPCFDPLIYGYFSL
5-hydroxytryptamine receptor 2A (Homo sapiens), sequence (P28223 whole entry, looked up): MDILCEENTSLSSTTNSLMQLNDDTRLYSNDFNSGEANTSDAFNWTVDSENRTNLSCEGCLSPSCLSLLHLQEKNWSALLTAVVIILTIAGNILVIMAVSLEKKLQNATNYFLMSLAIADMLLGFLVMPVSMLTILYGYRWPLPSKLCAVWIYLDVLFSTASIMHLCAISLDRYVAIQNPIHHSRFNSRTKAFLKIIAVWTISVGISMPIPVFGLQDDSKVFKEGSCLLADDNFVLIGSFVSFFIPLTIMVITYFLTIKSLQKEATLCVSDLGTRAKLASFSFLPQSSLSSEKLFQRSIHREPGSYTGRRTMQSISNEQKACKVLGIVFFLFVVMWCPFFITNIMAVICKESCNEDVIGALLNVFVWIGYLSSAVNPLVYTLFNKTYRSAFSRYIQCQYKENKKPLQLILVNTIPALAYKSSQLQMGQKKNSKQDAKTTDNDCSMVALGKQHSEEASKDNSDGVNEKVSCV
Muscarinic acetylcholine receptor M1 (Homo sapiens), sequence (P11229 whole entry, looked up): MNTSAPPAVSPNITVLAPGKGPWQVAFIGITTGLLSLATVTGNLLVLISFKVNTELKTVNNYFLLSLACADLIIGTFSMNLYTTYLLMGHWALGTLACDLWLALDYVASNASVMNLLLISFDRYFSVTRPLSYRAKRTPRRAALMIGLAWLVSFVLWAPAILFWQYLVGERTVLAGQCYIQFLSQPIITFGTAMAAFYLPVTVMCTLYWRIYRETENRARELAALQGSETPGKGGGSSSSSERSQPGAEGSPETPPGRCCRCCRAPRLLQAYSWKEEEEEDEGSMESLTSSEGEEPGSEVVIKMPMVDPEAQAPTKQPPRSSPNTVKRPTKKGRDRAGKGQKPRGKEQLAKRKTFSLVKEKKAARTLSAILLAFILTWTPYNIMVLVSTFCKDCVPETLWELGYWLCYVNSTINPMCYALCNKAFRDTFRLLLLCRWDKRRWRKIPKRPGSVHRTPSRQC
KiSS-1 receptor (Homo sapiens), sequence (Q969F8 whole entry, looked up): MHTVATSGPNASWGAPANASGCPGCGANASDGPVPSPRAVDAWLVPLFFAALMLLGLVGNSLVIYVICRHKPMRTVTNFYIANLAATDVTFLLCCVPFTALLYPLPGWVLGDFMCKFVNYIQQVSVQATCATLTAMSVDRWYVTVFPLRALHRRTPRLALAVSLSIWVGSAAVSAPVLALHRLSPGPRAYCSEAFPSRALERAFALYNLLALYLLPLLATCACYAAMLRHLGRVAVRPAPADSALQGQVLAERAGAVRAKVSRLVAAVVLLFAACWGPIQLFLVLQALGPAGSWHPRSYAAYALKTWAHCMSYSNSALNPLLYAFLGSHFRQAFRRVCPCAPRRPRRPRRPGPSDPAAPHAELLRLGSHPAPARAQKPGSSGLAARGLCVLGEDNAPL

Turning to `C[C@@H](O)[C@H](N)C(=O)O`, the results for the activity change, negative = cytotoxicity in experiment [1], in experiment [8] and in experiment [9] were 1.84% [at 19 µM], -1.12% [at 13.5 µM] and 3.28% [at 13.5 µM], respectively. Also, the activity, positive = activation in experiment [2] is 1.15% [at 19 µM]. The activity change in [3] is -1.37% [at 11.8 µM, active compounds read high]. Besides, the activation was -0.197% [at 15.8 µM] in experiment [4]; -0.289% [at 11.8 µM] in experiment [5]; 1.89% [at 13.5 µM] in experiment [6]; 3.27% [at 13.6 µM] in experiment [7]; -0.75% [at 13.5 µM] in experiment [10]; 1.14% [at 15.9 µM] in experiment [11]. Further, the activation in [13] is -0.0423% [at 15.8 µM]; in experiment [14] it was -0.0351% [at 19 µM]; in experiment [17] it was 17.6% [at 19 µM]. The activity, negative = inhibition in [12] was -1.65% [at 12.6 µM]. Further, the activity change, negative = inhibition is 5.26% [at 18.9 µM] in experiment [15], 2.52% [at 19 µM] in experiment [16] and -2.84% [at 18.9 µM] in experiment [18].

Take `CCC(CC)(CC(=O)Nc1cccc(/C=C/c2nc(C3CCC3)cs2)c1)C(=O)O`: the Potency result in [1], in experiment [2], in experiment [3], in experiment [6], in experiment [7] and in experiment [8] was “inactive” in each case. Moreover, the Potency result in experiment [9], in experiment [10], in experiment [19], in experiment [11], in [13] and in experiment [16] was “inactive” throughout. Besides, the Potency entry in experiment [17] and in [18] was “inactive” each time. Also, the outcome in [4] and in [5] was inactive.

As for `CCOCC(O)COc1ccc(NC(=O)CC[S+](C)C)cc1` (centres undefined), the Potency entry in experiment [1], in experiment [2], in [3], in [6], in [7] and in experiment [8] was “inactive” throughout. Besides, the Potency entry in experiment [9], in experiment [10], in [11], in experiment [12], in [13] and in experiment [14] was “inactive” each time. For the same compound, the Potency result in [15], in experiment [16], in [20] and in [18] was “inactive” each time. The outcome in experiment [4] and in experiment [5] was inactive.

As for `CCCCCCOc1ccc(N)cc1`, the Potency result in experiment [1], in experiment [3], in experiment [6], in experiment [7], in experiment [8] and in experiment [9] was “inactive” in each case. For the same compound, the Potency result in experiment [10], in experiment [12], in [13], in experiment [14], in experiment [15] and in experiment [16] was “inactive” throughout. The Potency entry in experiment [20], in [17] and in [18] was “inactive” in each case. In addition, the Potency in [2] was 21.7 µM (active). Moreover, the outcome in [4] and in experiment [5] was inactive.

For the compound `N#Cc1ccc(C/C(=N/NC(=O)Nc2ccc(OC(F)(F)F)cc2)c2cccc(C(F)(F)F)c2)cc1`, the Potency entry in experiment [1], in experiment [2], in [3], in experiment [6], in [7] and in experiment [8] was “inactive” in each case. Besides, the Potency result in [9], in [19], in experiment [11], in experiment [12], in experiment [13] and in experiment [15] was “inactive” each time. In addition, the Potency entry in experiment [16], in experiment [17] and in experiment [18] was “inactive” each time. Also, the result in experiment [4] and in experiment [5] was inactive.

`COC(=O)c1c(C)cc(O)c(C)c1O`: the Potency result in experiment [1], in experiment [2], in experiment [3], in experiment [6], in [7] and in experiment [8] was “inactive” throughout. The Potency entry in [9], in [10], in experiment [19], in [12], in experiment [13] and in [15] was “inactive” in each case. Moreover, the Potency result in experiment [20], in experiment [17] and in [18] was “inactive” throughout. Also, the outcome in [4] and in experiment [5] was inactive.
